Holding throughout (experiment): NCI-60 one-dose screen, 48 h (100 = growth as untreated, 0 = no growth, -100 = all killed)
Holding throughout (conditions): 10 µM unless noted

For experiment [1], the system named is DU-145 prostate.
Experiment [2] has as its system K-562 leukemia.
In experiment [3] the test system is MALME-3M melanoma.
Experiment [4] relates to MDA-MB-231 breast.
For experiment [5], the system named is RXF 393 renal.
Experiment [6] relates to SF-268 CNS.
Experiment [7] deals with SF-295 CNS.
The subject of experiment [8] is SF-539 CNS.
Experiment [9] relates to UACC-257 melanoma.
The subject of experiment [10] is M14 melanoma.
Experiment [11] deals with HCT-15 colon.
Experiment [12] concerns HT29 colon.
The test system of experiment [13] is SNB-75 CNS.
The test system of experiment [14] is SNB-19 CNS.
The test system of experiment [15] is U251 CNS.
The subject of experiment [16] is PC-3 prostate.
In experiment [17] the test system is SK-MEL-5 melanoma.
Experiment [18] relates to UACC-62 melanoma.
Experiment [19] deals with LOX IMVI melanoma.
Experiment [20] has as its system SK-MEL-28 melanoma.

This is part of a sample that, as a whole, favours compounds with a hit. Of some 83,000 tested, about 20% had one in any assay.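 48-hour exposure, single concentration, 96-well plates; percent growth endpoint where 0 means no net growth. Active: below 10.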 A number with no mark means an inactive call. Active and inactive are the calls of the source.

Drawing on PubChem BioAssay (NCI), this text covers growth for 8 compounds.

Regarding `C=CC(=O)Nc1ccc(Nc2nccc(-c3ccc(N4CCCC4)c(C#N)c3)n2)cc1`, the growth in experiment [1] was 36.8%; in experiment [2], 16.6%; in experiment [3], -41.8% (active); in experiment [4] it was 60.9%; in [5], -54.5% (active); in [6], 43.9%. The growth is -36.9% (active) in experiment [7]; 51.1% in [8]; 39.4% in experiment [9]; 3.42% (active) in experiment [10]; -36.7% (active) in experiment [11]; 2.55% (active) in experiment [12]. The growth in experiment [13] is 15.4%; in experiment [14], 41.5%; in [15] it was 5.57% (active); in experiment [16] it was 23.6%; in [17], 15.4%; in experiment [18], 52.9%. Further, the growth in [19] was 69.4%.
Turning to `FC(F)(F)c1ccc(Cn2cc(CSc3nc4ccccc4s3)nn2)cc1`, the growth is 108% in [1]; 97.1% in experiment [2]; 111% in experiment [3]; 99% in experiment [4]; 104% in experiment [5]; 101% in experiment [6]. Besides, the growth in experiment [7] is 95.8%; in experiment [8] it was 106%; in [9] it was 87%; in experiment [10], 100%; in experiment [11], 101%; in [12] it was 94.4%. The growth in [13] was 94%; in [14], 101%; in experiment [15], 96.3%; in experiment [16], 95.7%; in [17] it was 105%; in experiment [18] it was 87.3%. The growth in [19] is 110%.
On to `NC1(CO)COC(c2ccccc2)OC1` (stereo not drawn), for which the growth in [1] was 115%; in [2] it was 89.5%; in experiment [3], 109%; in [4], 112%; in [5] it was 104%; in experiment [6] it was 110%. For the same compound, the growth is 113% in experiment [7]; 109% in experiment [8]; 98.4% in experiment [9]; 118% in experiment [10]; 113% in experiment [11]; 96.7% in [12]. Further, the growth in [13] was 120%; in experiment [14], 111%; in [15], 97.5%; in [16], 99%; in experiment [17] it was 96.1%; in experiment [18], 111%. Moreover, the growth is 107% in [19] and 118% in [20].
With `CCNC(=O)Oc1ccc(/C(=C(/CC)Cc2ccccc2)c2ccc(OCCN3CCCC3)cc2)cc1`, the growth is 104% in experiment [1]; 64.7% in experiment [2]; 107% in experiment [3]; 80.1% in [4]; 94.6% in experiment [5]; 92.9% in experiment [6]. The growth is 102% in experiment [7]; 97.2% in experiment [8]; 90.1% in [9]; 93.1% in [10]; 73.1% in [11]; 98.6% in experiment [12]. For the same compound, the growth in [13] was 85.5%; in experiment [14] it was 93.4%; in experiment [15] it was 91.7%; in experiment [16], 75%; in experiment [17] it was 91.7%; in [18], 98.3%. The growth in [19] is 91.4%.
With `Ic1ccccc1I`, the growth in experiment [1] is 116%; in [2] it was 103%; in experiment [3], 131%; in experiment [4] it was 111%; in experiment [5], 100%; in [6], 111%. Moreover, the growth was 106% in experiment [7]; 104% in experiment [8]; 88.3% in experiment [9]; 94.3% in experiment [10]; 99.8% in experiment [11]; 107% in experiment [12]. In addition, the growth in [13] was 88.3%; in experiment [14], 103%; in experiment [15], 99%; in [16], 99.7%; in experiment [17] it was 102%; in experiment [18], 97.3%. For the same compound, the growth in [19] is 102%.
Turning to `C=C(C)[C@@H]1CC[C@]2(C(N)=O)CC[C@]3(C)[C@H](CC[C@@H]4[C@@]5(C)CC[C@H](OCCC#N)C(C)(C)[C@@H]5CC[C@]43C)[C@@H]12`, the growth is 94.7% in experiment [1]; 74.3% in experiment [2]; 101% in [3]; 73.2% in experiment [4]; 86.8% in [5]; 74.1% in experiment [6]. Further, the growth in experiment [7] was 79.5%; in experiment [8], 91.6%; in experiment [9] it was 101%; in experiment [10], 90.2%; in experiment [11], 80.9%; in experiment [12], 84.7%. For the same compound, the growth in experiment [13] is 85.9%; in experiment [14] it was 81.2%; in experiment [15] it was 87.7%; in experiment [16], 68.8%; in experiment [17] it was 93.3%; in experiment [18], 67.1%. In [19], the growth is 87.1%.
Consider `C#Cc1cccc(Nc2nc(C)nc3cc(NC(=O)CCl)ccc23)c1`, for which the growth in experiment [1] was -95.8% (active); in experiment [2], 0.173% (active); in experiment [3], -77.6% (active); in experiment [4] it was -73.1% (active); in [5], -87.2% (active); in experiment [6], -67.2% (active). Moreover, the growth in [7] was -79.7% (active); in [8], -92.8% (active); in experiment [9] it was -60.9% (active); in experiment [10], -27.5% (active); in [11], -63.7% (active); in [12], -84% (active). In addition, the growth is -94.7% (active) in [13]; -32.9% (active) in experiment [14]; -93.9% (active) in experiment [15]; -81.2% (active) in experiment [16]; -94% (active) in [17]; -46.5% (active) in [18]. Besides, in experiment [19], the growth was -81.7% (active).
With `O=C(O)c1ccc(-c2ccc(/C=N/Nc3nc(Nc4ccccc4)nc(N4CCCCC4)n3)o2)cc1`, the growth in experiment [1] was 66.7%; in experiment [2] it was 67.5%; in [3], 59%; in [4], 96.5%; in experiment [5], 65.4%; in [6], 71.7%. Besides, the growth in [7] was -21.9% (active); in [8] it was 75.2%; in experiment [9], 93.9%; in experiment [10] it was 83.1%; in [11], 55.3%; in [12], 63.4%. In addition, the growth in experiment [13] was 65.7%; in experiment [14], 61%; in [15], 43.2%; in [16] it was 65.6%; in experiment [17], 71.5%; in experiment [18] it was 67.6%. For the same compound, the growth in experiment [19] was 68.6%.
